# Bioassay records deposited in PubChem by The Scripps Research Institute Molecular Screening Center.
# GPR151 ag – activates the human receptor GPR151; Q8TDV0; PathHunter beta-arrestin GPR151 cells, luminescence; activation, % at 11.2 µM; 650,000 tested, 1% active; AID 1508602; in the data active = activation above about 4.9%;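 also: 0% = median of compound wells and 100% = cells with positive control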
# FBW7 act – human FBW7 E3 ligase activation, primary screen; normalized activity (activation), % at 26.1 µM; 650,000 tested, 0.13% active; Q969H0; AlphaScreen FBW7–phospho-cyclin E peptide binding, activator screen; in the data active = normalized activity above about 1.9%;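 also: purified mutant Fbw7 with reduced substrate affinity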
# MITF inh – inhibitors of human MITF; O75030; AlphaScreen MITF homodimerization, bead proximity signal; inhibition, % at 2.6 µM; 650,000 tested, 0.91% active; AID 1259374; in the data active = inhibition above about 50%;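 also: 0% = vehicle wells with protein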
# Target sequence (O75030 whole entry, looked up): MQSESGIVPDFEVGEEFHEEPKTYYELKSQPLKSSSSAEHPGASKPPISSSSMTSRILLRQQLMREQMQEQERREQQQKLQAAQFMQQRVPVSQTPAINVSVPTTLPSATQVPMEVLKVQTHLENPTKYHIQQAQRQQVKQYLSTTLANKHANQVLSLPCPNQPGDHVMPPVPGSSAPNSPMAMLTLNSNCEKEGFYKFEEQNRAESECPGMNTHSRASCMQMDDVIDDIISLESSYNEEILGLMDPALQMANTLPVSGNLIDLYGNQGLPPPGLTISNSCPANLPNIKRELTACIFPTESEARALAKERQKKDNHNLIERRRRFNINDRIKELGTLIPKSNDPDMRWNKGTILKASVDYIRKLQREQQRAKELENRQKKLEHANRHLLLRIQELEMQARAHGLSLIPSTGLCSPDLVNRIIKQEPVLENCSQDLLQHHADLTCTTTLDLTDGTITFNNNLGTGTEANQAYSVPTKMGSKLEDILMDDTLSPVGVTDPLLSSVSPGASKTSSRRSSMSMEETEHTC
# TEAD-YAP inh – TEAD-YAP interaction inhibition. HEK-TIYL cells, TEAD-Gal4/YAP UAS-luciferase luminescence. 640,000 tested, 1.4% active. inhibition, % at 9.12 µM; in the data active = inhibition above about 32%;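 also: 0% = median of test compound wells and 100% = reference inhibitor wells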
# MITF inh conf – human MITF inhibition, confirmation; 4,700 tested, 16% active; inhibition, % at 2.6 µM; shares compounds with MITF inh; AID 1259372; AlphaScreen MITF homodimerization, biotin/His-MITF beads;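 active = inhibition above a cutoff derived from the DMSO control wells, cut at about 28% in these data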;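 also: 0% = MITF dimer wells with DMSO only; inhibitors lower the bead chemiluminescence by keeping MITF from dimerizing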
# AS interf DR – counter-screen: compounds optically interfering with AlphaScreen; 480 tested, 6% active; AlphaScreen optical interference counterscreen, cell-free; AID 1259373; shares compounds with MITF inh; IC50, µM; call rule not given here
# AS interf ctr – optically interferes with AlphaScreen signal. shares compounds with MITF inh. LysRS AlphaScreen counterscreen, signal interference, triplicate. inhibition, % at 2.6 µM. 4,700 tested, 7.6% active. AID 1259376;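 active = inhibition above a cutoff derived from the DMSO control wells, cut at about 30% in these data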
# * = called active by the depositor; · = not tested or not shown. This is a sample that favours compounds with a hit; in the whole collection about 3.5% have one here.
SMILES,GPR151 ag,FBW7 act,MITF inh,TEAD-YAP inh,MITF inh conf,AS interf ctr,others
N=C1SCC(=O)N1c1ncc(Cc2ccccc2)s1,-2,0,59*,4,10,43*,
COc1cc(CN2CCN(CCO)CC2)cc([N+](=O)[O-])c1O,-2,0,75*,5,-1,2,
CC(=O)c1ccc(N2Cc3ccccc3C2=O)cc1,-4,0,6,6,·,·,
COc1ccc(CN2CCN(C(=O)c3ccco3)CC2)c(OC)c1OC,0,0,26,0,·,·,
Cc1ccccc1OCC(=O)OCC(=O)Nc1ccc(I)cc1,-1,0,3,16,·,·,
CCN1CCN(c2cc(C)c3ccc(OC)cc3n2)CC1,1,0,64*,-2,1,7,
Cc1nnc(SCC(=O)Nc2ccc(Cl)c(Cl)c2)s1,0,0,10,18,·,·,
CC(C)(c1ccc(O)c(N)c1)c1ccc(O)c(N)c1,0,1,74*,-1,8,33*,
CCOc1cc(CN2CCC(C(=O)NCC3CCCO3)CC2)ccc1O (configuration not stated),1,0,58*,0,1,-2,
CN(C)c1cccc(Nc2ccc(-c3ccccc3C=O)cn2)c1,0,-2,63*,-16,56*,61*,
O=C(CSc1nnnn1C1CCCC1)c1ccccc1F,-2,0,116*,-62,-8,24,
CCCCc1ccc(C(=O)N/C(=C\c2ccc(F)cc2)C(=O)Nc2ccc(F)cc2)cc1,0,0,7,-6,·,·,
COc1ccc(NC(=O)c2sc3nc4ccc(C)cc4cc3c2N)cc1OC,0,0,65*,-6,7,21,
COCC(=O)NC(C)c1cnn(-c2cccc3ccccc23)c1C (configuration not stated),0,0,-4,2,·,·,
COc1cccc(CN2CCSCC2)c1OC,0,0,32,-6,·,·,
N#C/C(=C\c1ccc(-c2ccccc2C(=O)O)o1)C(=O)NCc1ccco1,-1,-1,76*,-3,64*,-5,AS interf DR=>6.5
COc1ccc(C(=S)N2CCCCC2)cc1OC(=O)CCc1ccccc1,1,0,61*,4,10,15,
CCCN(C(=O)c1cn(CC)c(=O)c2cc(OC)c(OC)cc12)c1cccc(C)c1,1,0,11,-5,·,·,
CNC(=O)/C(C#N)=C/c1c(Oc2cccc(C)c2C)nc2ccccn2c1=O,-3,0,9,28,·,·,
CN1CCN(CC(=O)c2ccccc2F)CC1,0,0,78*,4,10,15,
O=C(CN1CCOCC1)NNc1nc(-c2ccccc2)c2cc(Cl)ccc2n1,1,0,3,19,·,·,
Cn1c(=O)c2c(NC(=O)c3cc4ccccc4o3)ccnc2n(C)c1=O,2,0,30,1,·,·,
CC(C)NCCOCCOc1c(Cl)cccc1Cl,0,0,35,-18,·,·,
CC[C@@H]1NC(=O)[C@H]2CN(C(=O)NC3CCCCC3)CCN2C1=O,-1,0,83*,4,71*,-10,AS interf DR=>6.5
Cc1cc(N2CCCCC2)nc2ccc(NC(=O)c3cccnc3)cc12,0,1,53*,-6,-7,0,
SMILES,GPR151 ag,FBW7 act,MITF inh,TEAD-YAP inh,MITF inh conf,AS interf ctr,others
Fc1ccc(C2=Nn3cnnc3SC2)cc1,5,0,2,-4,·,·,
C=CCc1cc(OC)ccc1OCCCNCCOC,0,0,62*,1,-1,7,
CN(C)c1c([N+](=O)[O-])cc([N+](=O)[O-])c2cccnc12,1,-1,54*,7,19,68*,
O=C(CN1CCN(C(=O)CSc2ccc(F)cc2)CC1)c1cccs1,-1,0,80*,-12,8,15,
CCN(CCN(C)C)Cc1ccc(Cl)c(Cl)c1,1,0,54*,-5,3,-5,
CCOc1cc(S(=O)(=O)N2CCc3ccccc32)ccc1F,-1,0,9,6,·,·,
NC(=O)c1cncc(-c2cccs2)c1,1,0,70*,1,65*,13,AS interf DR=>6.5
O=C(c1ccco1)N1CCN(C2CCN(Cc3ccccc3)CC2)CC1,1,0,60*,-5,-9,4,
CC(C)(C)n1nnnc1C(c1cccs1)N1CCN(Cc2ccc3c(c2)OCO3)CC1 (configuration not stated),-1,0,78*,4,15,17,
N#Cc1ccccc1CSc1ncccn1,-1,0,-12,-7,·,·,
